Assay outcomes: PubChem, several laboratories
CYP2C9 inhib = blockers of cytochrome P450 2C9 activity – biochemical, luminescence, ADME assay, primary screen; CYP2C9 Supersomes, luciferin-H conversion; 96,000 compounds, 20% hits; AID 777, 2007; inhibition, % at 5 µM; P11712;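 active = blocking of liver enzyme CYP2C9 beyond about 50% at 5 µM, limit read from the data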
CYP2C19 inhib = blockers of cytochrome P450 2C19 activity – biochemical, luminescence, ADME assay, primary screen; CYP2C19 Supersomes, luciferin-H EGE luminescence, 30 min; 96,000 compounds, 21% hits; inhibition, % at 5 µM; P33261;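 active = CYP2C19 inhibition above a set limit at 5 µM in the primary screen, cut at about 50% in these data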;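 note: plate controls were negative control wells for no effect and 2.5 mM tranylcypromine positive control for full effect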
Target sequence (P33261 whole entry, looked up): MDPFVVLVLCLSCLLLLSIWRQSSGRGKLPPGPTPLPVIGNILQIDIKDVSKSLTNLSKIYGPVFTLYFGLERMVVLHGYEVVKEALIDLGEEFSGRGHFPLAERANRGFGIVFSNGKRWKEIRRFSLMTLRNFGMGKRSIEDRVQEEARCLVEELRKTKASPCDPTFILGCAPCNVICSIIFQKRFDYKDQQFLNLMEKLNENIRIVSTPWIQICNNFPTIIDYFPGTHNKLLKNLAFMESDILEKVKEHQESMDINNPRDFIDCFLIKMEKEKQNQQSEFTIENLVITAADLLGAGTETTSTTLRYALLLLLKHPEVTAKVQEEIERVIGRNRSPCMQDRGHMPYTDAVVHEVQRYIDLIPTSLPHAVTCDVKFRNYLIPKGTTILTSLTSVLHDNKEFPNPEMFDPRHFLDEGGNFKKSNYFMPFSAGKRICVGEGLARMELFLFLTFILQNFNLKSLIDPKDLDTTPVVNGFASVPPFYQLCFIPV
Measles CPE = compounds protecting cells from measles virus cytopathic effect, primary screen, measles RdRp inhibitor project, single point, MLSMR library, absorbance; Measles virus-infected cells, CPE protection; protection (pct of control), % at 4 µM; 140,000 compounds, 1.5% hits; in the data active = protection mostly above about 24%, no sharp cut-off; inactive = mostly below about 26%
CYP2C9 activ = human CYP2C9 activators, primary screen, biochemical, luminescence | recombinant CYP2C9, luciferin-H conversion; hits give high values; factor 1 = untreated enzyme, 0 = blocked | activation factor at 5 µM | 96,000 compounds, 1.4% hits | AID 1024, 2008;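 active = activation factor of 2 or more for CYP2C9 at a 5 µM dose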;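 note: 0 = sulfaphenazole-blocked wells and 1 = vehicle-only wells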
CYP2C19 activ = human CYP2C19 activators, primary screen, biochemical, luminescence | activation factor at 5 µM | Cytochrome P450 2C19 (Homo sapiens), P33261 | 96,000 tested, under 10 active | recombinant CYP2C19, luciferin-H EGE luminescence; hits give high values; 0 = fully inhibited enzyme, 1 = untreated enzyme | AID 1025, 2008;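 active = activation factor of at least 2 at 5 µM in the primary screen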;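 note: 0 = wells with 2.5 mM tranylcypromine and 1 = vehicle-only wells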
* hit, by the source's call; · = no result shown. Compounds with a hit are over-represented: about 22% of the library has one in this group of screens.

SMILES | CYP2C9 inhib | CYP2C19 inhib | Measles CPE | CYP2C9 activ | CYP2C19 activ
CC1(C)CC(=O)C2=C(C1)Nc1ccccc1NC2c1cccnc1 (centres undefined) | -6 | -6 | 22 | 1.1 | 1.1
CCc1ccc2c(c1)[C@H]1OCC[C@H]1[C@@H](c1cccs1)N2 | · | · | 8 | · | ·
COc1cccc(OCC(=O)Nc2ccccc2NC(C)=O)c1 | -2 | 76* | 21 | 1 | 0.2
Cc1ccc(SC(C)C(=O)Nc2ccncc2)cc1 (centres undefined) | 97* | 100* | 9 | 0 | 0
CC(C)/C=N/Nc1nc(-c2ccc(Br)cc2)cs1 | · | · | 6 | · | ·
CCCCOC(=O)Nc1nnc(CCc2ccccc2)s1 | 34 | 27 | 51* | 0.7 | 0.7
Cc1ccc(SC(C)C(=O)Nc2ccccc2-c2ccccc2)cc1 (centres undefined) | · | · | 7 | · | ·
Cn1c(N)c(C(=O)COC(=O)c2cc(S(=O)(=O)N3CCCCC3)ccc2Cl)c(=O)n(C)c1=O | · | · | 27* | · | ·
CCC(Sc1ccccn1)C(=O)Nc1nnc(C)s1 (centres undefined) | 63* | 56* | 23 | 0.4 | 0.4
Cc1cc(=O)[nH]c(SCC(=O)Nc2nc(-c3ccccc3)cs2)n1 | 60* | 22 | 4 | 0.4 | 0.8
Cc1cc(C(c2ccc(C)o2)c2ccc(C)o2)c(O)c([N+](=O)[O-])c1 | 95* | 65* | 5 | 0 | 0.4
Nn1c(SC/C=C/c2ccccc2)nnc1-c1ccco1 | -10 | 29 | 26 | 1.1 | 0.7
Cn1c(=O)cc(SCC(=O)N2CCOCC2)c2ccc(Cl)cc21 | · | · | 13 | · | ·
COc1ccc(N2CCN(C(CNS(=O)(=O)c3cc(F)ccc3F)c3cccnc3)CC2)cc1 (centres undefined) | 57* | 74* | 9 | 0.4 | 0.3
COc1ccccc1N(CC(O)Cn1c2ccccc2c2ccccc21)S(=O)(=O)c1ccccc1 (centres undefined) | · | · | 7 | · | ·
O=C(Cn1c(O)c(/C=C2\C=Nc3ccc(Br)cc32)sc1=O)N1CCCC1 | 91* | 70* | 4 | 0.1 | 0.3
O=C1CC(=O)C(n2cncn2)C(c2ccc(Cl)cc2)C1 (centres undefined) | 10 | 6 | 35 | 0.9 | 0.9
Cc1ccc(OCCSc2ncnc3nc[nH]c23)cc1 | 54* | 73* | 1 | 0.5 | 0.3
Cc1ccc(/C(N)=N/OC(=O)c2cc(-c3ccccc3)nc3ccccc23)cc1 | 54* | 13 | 2 | 0.5 | 0.9
COc1ccc(CC(=O)Nc2nc(-c3cccnc3)cs2)cc1 | · | · | 35* | · | ·
Cc1ccc(Cl)cc1NC(=O)N[C@@H](C)C(=O)O | -16 | -18 | 30 | 1.2 | 1.2
CC(NC(=O)c1ccc(Cn2cc([N+](=O)[O-])cn2)o1)c1ccccc1 (centres undefined) | 27 | 28 | 6 | 0.7 | 0.7
Cc1ccc(NC(=O)CSc2nnc(-c3cnccn3)n2-c2ccccc2)cc1 | -1 | 8 | 10 | 1 | 0.9
C=CCn1c(SCC(=O)C(C)(C)C)nnc1-c1cccs1 | 19 | 76* | 2 | 0.8 | 0.2
COc1ccc(CCNc2oc(-c3ccccc3OC)nc2C#N)cc1OC | 72* | 98* | 6 | 0.3 | 0
SMILES | CYP2C9 inhib | CYP2C19 inhib | Measles CPE | CYP2C9 activ | CYP2C19 activ
CC(C)=C1SC(N2CCN(c3cccc(Cl)c3)CC2)=NC1=O | · | · | 6 | · | ·
Cc1c(OCc2nn[nH]n2)ccc2c3c(c(=O)oc12)CCCC3 | 94* | 67* | 8 | 0.1 | 0.3
Cc1ccc(CNC(=O)CN(C)S(=O)(=O)c2cnc[nH]2)cc1 | · | · | 3 | · | ·
CCOC(=O)c1[nH]c2ccccc2c1CCCN1C(=O)c2ccccc2C1=O | 86* | 79* | 36 | 0.1 | 0.2
Cc1cnc(NC(=O)c2ccc(-c3nc4ccccc4s3)o2)s1 | 56* | 75* | 18 | 0.4 | 0.2
N#Cc1c(-n2ccnc2)cccc1-n1ccnc1 | 94* | 81* | 3 | 0.1 | 0.2
CCOc1ccc(-c2cc(N)n(S(=O)(=O)c3ccc(OC)cc3)n2)cc1 | 44 | -6 | 20 | 0.6 | 1.1
Cc1nc2nc(-c3ccc(Cl)cc3)cn2nc1C | 2 | 56* | 3 | 1 | 0.4
Cc1ccc(-c2cn(-c3ccccc3)c(SCC(=O)NC3CCS(=O)(=O)C3)n2)cc1C (centres undefined) | · | · | 4 | · | ·
CC(C)(C)c1cn(-c2ccc(F)cc2)c(=S)[nH]1 | -18 | 63* | 4 | 1.2 | 0.4
